From PubChem BioAssay (NCATS)
Results filed as inconclusive are left out. Active and inactive are the calls of the source. The call rests on the fitted dose curve; in most records, active means well fitted curve in the direction sought with a large enough effect; inconclusive means small, poorly fitted or top-dose-only effect, or another doubt; inactive means no such curve, though single readings can be large; an effect the other way counts as inactive or inconclusive.

Assays:
[1] = tested on: NIH3T3; test: Cytotoxic Profiling of Annotated Libraries Using Quantitative High-Throughput Screening (AID 1296008); details: Five cell lines viability, CellTiter-Glo ATP luminescence, 48-72 h; hits give low values; further: nearly all actives have a fitted effect of over 60% in size
Method in brief: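 Cells exposed to compounds for 48 or 72 hr at 37 degrees Celsius. Viability read as ATP-coupled luminescence with CellTiter-Glo after 10 min at room temperature.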

[2] = tested on: HEK293T; test: qHTS assay to identify novel small-molecules to repurpose for Merkel cell carcinoma treatment (AID 1296009); details: MCC and control cell lines, CellTiter-Glo viability, 72 h; at 44.8 µM (top of the series) unless noted; further: nearly all actives have a fitted effect of over 60% in size
Method in brief: (§1)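 Dose-response viability screen; 72 hr exposure at 37 degree celsius; CellTiter-Glo added, 10 min room temperature, luminescence read; RLUs scaled between no-cell and DMSO wells.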

[3] = tested on: MCC-13; test: as above; details: MCC and control cell lines, CellTiter-Glo viability, 72 h; series mostly up to 46 µM
Method in brief: as §1

[4] = tested on: MCC-26; test: as above; details: MCC and control cell lines, CellTiter-Glo viability, 72 h; series mostly up to 46 µM
Method in brief: as §1

[5] = tested on: MKL-1; test: as above; details: MCC and control cell lines, CellTiter-Glo viability, 72 h; series mostly up to 46 µM
Method in brief: as §1

[6] = tested on: MKL-2; test: as above; details: MCC and control cell lines, CellTiter-Glo viability, 72 h; series mostly up to 46 µM
Method in brief: as §1

[7] = tested on: UISO; test: as above; details: MCC and control cell lines, CellTiter-Glo viability, 72 h; series mostly up to 46 µM
Method in brief: as §1

[8] = tested on: WaGa; test: as above; details: MCC and control cell lines, CellTiter-Glo viability, 72 h; series mostly up to 46 µM
Method in brief: as §1

[9] = tested on: C33A; test: Primary qHTS to identify gynecologic anti-cancer compounds using libraries of approved drugs and bioactive compounds (AID 1345084); details: Gynecologic cancer cell panel viability, ATPlite luminescence, 48 h; series mostly up to 57.5 µM; further: nearly all actives have a fitted effect of over 55% in size
Method in brief: (§2)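 Five-concentration response, 48 h; readout is ATP-driven luciferase luminescence.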

[10] = tested on: CAOV3; test: as above; details: Gynecologic cancer cell panel viability, ATPlite luminescence, 48 h; series mostly up to 57.5 µM
Method in brief: as §2

[11] = tested on: CASKI; test: as above; details: Gynecologic cancer cell panel viability, ATPlite luminescence, 48 h; series mostly up to 57.5 µM
Method in brief: as §2

[12] = tested on: Es-2; test: as above; details: Gynecologic cancer cell panel viability, ATPlite luminescence, 48 h; series mostly up to 57.5 µM
Method in brief: as §2

[13] = tested on: HeLa; test: as above; details: Gynecologic cancer cell panel viability, ATPlite luminescence, 48 h; series mostly up to 57.5 µM
Method in brief: as §2

[14] = tested on: Hek293T; test: as above; details: Gynecologic cancer cell panel viability, ATPlite luminescence, 48 h, control line for the selectivity index; series mostly up to 57.5 µM
Method in brief: as §2

[15] = tested on: JEG-3; test: as above; details: Gynecologic cancer cell panel viability, ATPlite luminescence, 48 h; series mostly up to 57.5 µM
Method in brief: as §2

[16] = tested on: OV90; test: as above; details: Gynecologic cancer cell panel viability, ATPlite luminescence, 48 h; series mostly up to 57.5 µM
Method in brief: as §2

[17] = tested on: PA-1; test: as above; details: Gynecologic cancer cell panel viability, ATPlite luminescence, 48 h; series mostly up to 57.5 µM
Method in brief: as §2

[18] = tested on: HACAT; test: qHTS assay to identify novel small-molecules to repurpose for Merkel cell carcinoma treatment (AID 1296009); details: MCC and control cell lines, CellTiter-Glo viability, 72 h; at 44.8 µM (top of the series) unless noted; further: nearly all actives have a fitted effect of over 60% in size
Method in brief: as §1

[19] = tested on: SKOV3; test: Primary qHTS to identify gynecologic anti-cancer compounds using libraries of approved drugs and bioactive compounds (AID 1345084); details: Gynecologic cancer cell panel viability, ATPlite luminescence, 48 h; series mostly up to 57.5 µM; further: nearly all actives have a fitted effect of over 55% in size
Method in brief: as §2

[20] = tested on: NIH3T3; test: qHTS assay to identify novel small-molecules to repurpose for Merkel cell carcinoma treatment (AID 1296009); details: MCC and control cell lines, CellTiter-Glo viability, 72 h; at 44.8 µM (top of the series) unless noted; further: nearly all actives have a fitted effect of over 60% in size
Method in brief: as §1
On the % scale 0 is the no-effect control and ±100 the full control effect.

C/C=C1\[C@H]2C=C(C)C[C@]1(N)c1ccc(=O)[nH]c1C2
inactive: max response [1] -4.73% | outcome [2] | outcome [3] | outcome [4] | outcome [5] | outcome [6] | outcome [7] | outcome [8] | outcome [9] | outcome [10] | outcome [11] | outcome [12] | outcome [13] | outcome [14] | outcome [15] | Potency [16] | outcome [17]

O=C(NCN1CCOCC1)c1cnccn1
inactive: max response [1] -0.98% | outcome [18] | outcome [3] | outcome [5] | outcome [6] | outcome [7] | outcome [8] | outcome [9] | outcome [10] | outcome [11] | outcome [12] | outcome [13] | outcome [14] | outcome [15] | Potency [16] | outcome [17] | outcome [19]

CC(=O)NS(=O)(=O)c1ccc(N)cc1
inactive: max response [1] -1.48% | outcome [18] | outcome [3] | outcome [5] | outcome [6] | outcome [7] | outcome [8] | outcome [9] | outcome [11] | outcome [12] | outcome [13] | outcome [14] | outcome [15] | Potency [16] | outcome [17] | outcome [19]

c1ccc2[nH]ccc2c1
inactive: outcome [1] | outcome [18] | outcome [3] | outcome [5] | outcome [6] | outcome [20] | outcome [7] | outcome [8] | outcome [9] | outcome [10] | outcome [11] | outcome [12] | outcome [13] | outcome [14] | outcome [15] | Potency [16] | outcome [17] | outcome [19]
